Experimental data from PubChem BioAssay AID1851 (National Center for Advancing Translational Sciences (NCATS), 2009).
The campaign covered roughly 16,000 compounds. About 2,600 (16%) were called active. Not shown: some 20% with an inconclusive outcome. The list is a sample of the results. A number with no mark means an inactive call. The call rests on the fitted dose curve; in most records, active means well fitted curve in the direction sought with a large enough effect; inconclusive means small, poorly fitted or top-dose-only effect, or effect the other way; inactive means no such curve, though single readings can be large or run the other way.

Target: Cytochrome P450 2D6 (Homo sapiens) (UniProt P10635)
Sequence (P10635 whole entry, looked up): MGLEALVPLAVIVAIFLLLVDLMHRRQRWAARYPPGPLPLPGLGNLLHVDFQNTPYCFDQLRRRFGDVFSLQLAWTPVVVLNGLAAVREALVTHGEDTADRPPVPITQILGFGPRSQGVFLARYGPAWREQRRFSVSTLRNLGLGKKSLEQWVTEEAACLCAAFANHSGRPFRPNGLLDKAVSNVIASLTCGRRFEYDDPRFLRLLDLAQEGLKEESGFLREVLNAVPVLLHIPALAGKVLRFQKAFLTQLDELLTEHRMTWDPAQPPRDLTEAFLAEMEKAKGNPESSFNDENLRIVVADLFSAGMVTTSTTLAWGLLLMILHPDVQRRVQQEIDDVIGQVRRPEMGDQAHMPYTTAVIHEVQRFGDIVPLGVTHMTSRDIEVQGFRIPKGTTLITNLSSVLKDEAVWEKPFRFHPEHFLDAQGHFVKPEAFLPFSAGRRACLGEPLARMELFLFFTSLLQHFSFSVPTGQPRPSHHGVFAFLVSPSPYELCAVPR
Assay: Cytochrome panel assay with activity outcomes
Settings: recombinant CYP, pro-luciferin dealkylation, luminescence, p450-cyp2d6; series mostly up to 57.1 µM; activity, negative = inhibition: at the top concentration
On the % scale 0 is the no-effect control and ±100 the full control effect.

SMILES	activity, negative = inhibition	AC50
Cc1ccc(S(=O)(=O)Oc2cc(S(=O)(=O)O)cc3cc(S(=O)(=O)O)cc(N)c23)cc1	8.03% [at 11.4 µM]	
Cc1cc(N)n(-c2ccc3ccccc3c2)n1	-17.4%	
CN(C)S(=O)(=O)c1ccc(NC(=O)c2cc(F)c(F)cc2Cl)cc1	-9.35%	
CCn1c(CCNC(=O)c2ccc(Cl)cc2Cl)n[nH]c1=S	-18.4%	
CCc1nc2cc(CC(=O)O)ccc2o1	3.13%	
COc1ccc(NC(=O)CSc2ccc3c4c(cccc24)C(=O)c2ccccc2-3)cc1	-17.2%	
CCC(C)NC(=O)NC(=O)N(C1CCCCC1)S(C)(=O)=O (stereo unspecified)	3.21%	
O=C(OCCNC(=O)c1ccc2ccccc2n1)c1ccc(F)cc1		15.8 µM (active)
Cc1ccc2nc(-c3ccccc3)cc(C(=O)NCCCn3ccnc3)c2c1		5.01 µM (active)
CCCCNCCOCCOc1ccc(C)cc1[N+](=O)[O-]		2 µM (active)
O=C(O)[C@@H](S)[C@H](S)C(=O)O	-4.31% [at 11.4 µM]	
Cc1cc2cccc(C)c2nc1SCC(=O)N(C)c1nc(-c2ccccc2)cs1	-0.855%	
COc1ccc(OCc2nnc(SCC(=O)O)n2N)cc1	0.675%	
COC(=O)N1CCC[C@@]2(CCN(C(c3ccccc3)c3ccccc3)C2)C1		2 µM (active)
O=C1C2C3C=CC(C2C(=O)N1CN1CCOCC1)C1C2C(=O)N(CN4CCOCC4)C(=O)C2C31 (stereo unspecified)	17.4% [at 11.4 µM]	
COc1ccccc1Nc1nc(-c2sc(NC(=O)c3ccccc3)nc2C)cs1	-0.255%	
CC(=O)N(/N=C/c1cccc(C)c1)c1nc(-c2ccc(Br)cc2)cs1	22.1%	
CC(NC(=O)CN1CCCC1)C12CC3CC(CC(C3)C1)C2 (stereo unspecified)	-17.4%	
COc1ccc(-c2coc3cc4oc(=O)cc(C)c4cc23)cc1F	-4.68%	
O=C(CCN1CCCCC1)c1csc2ccccc12		1 µM (active)
c1ccc(CNc2ncncc2-c2ccc3c(c2)OCO3)cc1		12.6 µM (active)
O=C(O)[C@H]1CCCNC1	14.9%	

SMILES	activity, negative = inhibition	AC50
Cn1cccc1C(=O)N1CCC2(CCCN(Cc3ccccc3)C2)CC1		10 µM (active)
CCCCn1nnnc1SCC(=O)N1CCCC1	1.31%	
CCOc1cc(NC(=O)c2ccccc2[N+](=O)[O-])c(OCC)cc1NC(=O)CC(C)C	16.4%	
Cc1ccc(C)c(NC(=O)Cn2nnc(C(=O)Nc3c(C)cccc3C)c2N)c1	-25.4%	
COc1ccc(N2CCN(S(=O)(=O)c3ccc4c(c3)CCCC4)CC2)c([N+](=O)[O-])c1	-12.9%	
COc1cccc(-c2cc(C(F)(F)F)nc(N3CCCCC3)n2)c1	-11.8%	
CCC1OC23CCCCC2C(C#N)(C(=N)O3)C1(C#N)C#N (stereo unspecified)	8.79%	
CN(C)c1ccc(-c2noc(C3CCN(S(=O)(=O)c4cccc(C(=O)O)c4)CC3)n2)cc1	5.68%	
Cc1cccc(OCCCCCn2ccnc2)c1		0.1 µM (active)
CC(=NC1CCCCC1)c1ccccc1O	-7.44% [at 11.4 µM]	
O=C(O)c1cccc(SSc2cccc(C(=O)O)c2)c1	-12% [at 11.4 µM]	
CN(C)c1ncc2nc(-c3ccc(Cl)cc3)c(=O)n(Cc3cccs3)c2n1	0.505%	
O=C1C2C3C=CC(CC3)C2C(=O)N1/N=C/c1ccccc1O (stereo unspecified)	18.7%	
O=C1NC(c2ccc(Br)cc2)Nc2sc3c(c21)CCC3 (stereo unspecified)	-19.6%	
Cc1cc2nc(C)n(CCCN)c2cc1C	-23.3%	
O=S(=O)(C[C@H](O)C(Cl)(Cl)Cl)NNc1ccccc1	17.4% [at 11.4 µM]	
CC(=O)NCCc1ccc(O)c(O)c1	-0.325%	
COCCNC(=O)CSc1ncnc2sccc12	13.7%	
O=C(COc1cccc2ccccc12)NNC(=O)c1cccs1	-20.2%	
C[n+]1ccc(/C=C/c2ccc(Br)cc2)cc1	-25.3%	
Cc1c2c(nc3c(C(=O)NC4CCCC4)cnn13)CCCC2	-21.6%	
Cc1noc(NS(=O)(=O)c2ccc(N/C=C/C(=O)c3ccc4c(c3)OCO4)cc2)c1C	-18%	

SMILES	activity, negative = inhibition	AC50
CN1CCN(c2ncc3nc(-c4cccs4)c(=O)n(CCc4ccccc4)c3n2)CC1	-7.46%	
N=C(N)SCC(=O)O	-6.02% [at 11.4 µM]	
CN[C@@H]1[C@H](O[C@H]2[C@@H](O[C@@H]3[C@@H](O)[C@@H](O)[C@@H](N=C(N)N)[C@@H](O)[C@@H]3N=C(N)N)O[C@@H](C)[C@]2(O)CO)O[C@H](CO)[C@@H](O)[C@@H]1O	6.76% [at 25.6 µM]	
COC(=O)[C@H](C)[C@@H]1C[C@@]1(C)[C@@H](NC(=O)OCc1ccccc1)c1ccccc1	-2.56%	
O=C(Nc1ccc(-c2cc3ccccc3oc2=O)c(Cl)c1)c1cccnc1	7.04%	
CC(=O)c1ccc(NC(=O)C2(c3ccccc3)CCOCC2)cc1	-8.6%	
Cc1ccc(S(=O)(=O)n2c3ccccc3c3nnc(C(=O)c4ccccc4)nc32)cc1	-14.9% [at 11.4 µM]	
COC(=O)c1ccc(NC(=O)C2CCCCC2C(=O)O)cc1 (stereo unspecified)	-39%	
Cc1cc(C)c(S(=O)(=O)Nc2ccccc2C(F)(F)F)c(C)c1		6.31 µM (active)
CCN(CC)CCOC(=O)[C@@H](c1ccccc1)C1CCCCC1		0.631 µM (active)
c1cncc(CNc2ncncc2-c2ccc3c(c2)OCO3)c1		15.8 µM (active)
CCN(CC)S(=O)(=O)N1CCC(C(=O)NC2CCCC2)CC1	-1.15%	
Cc1ccc(C2NC(c3ccc(C)cc3)C(C)C(=NO)C2C)cc1 (stereo unspecified)		0.562 µM (active)
CC(=O)Oc1cc(C(F)(F)F)ccc1C(=O)O	2.6% [at 25.6 µM]	
CCN(CC)S(=O)(=O)c1ccc2c(c1)nc(SCC(=O)N1CCOCC1)n2-c1ccccc1OC	-5.25%	
Cc1ccc(C(=O)N/N=C\c2ccc[nH]2)cc1[N+](=O)[O-]	-6.03%	
Nc1ccc(S(=O)(=O)Nc2nccs2)cc1	5.42% [at 25.6 µM]	
CN(C)CC(O)COc1ccc(C(C)(C)c2ccc(OCC(O)CN(C)C)cc2)cc1 (stereo unspecified)	-11.1%	
COc1ccccc1C(OC(=O)c1cccs1)C(=O)NCC1CCCO1 (stereo unspecified)	-3.85%	
Cc1cccc(N(CC(=O)NC2CCCC2)C(=O)c2cc3cc4cccc(C)c4nc3s2)c1C	-13%	
CCCNC(=O)OC[C@@H]1O[C@H](CCO/N=C(\C)CCC(=O)OC[C@@H]2O[C@H](c3ccccc3)C=C[C@@H]2Oc2ccc(OC)cc2)C=C[C@@H]1Oc1ccc(OC)cc1	5.63% [at 11.4 µM]	
O=C(Nc1ccc(Oc2ccccc2)cc1)C1CCN(c2c3c(nc4ncnn24)CCC3)CC1		12.6 µM (active)
